Results from PubChem BioAssay (NCI).
This is part of a sample that, as a whole, favours compounds with a hit. Of some 79,000 tested, about 15% had one in any assay. Activity calls are given as the source filed them. Rule as the data show it: active = growth inhibition above about 70%; inactive = the rest.

What was measured:
[1] = NCI Yeast Anticancer Drug Screen. Data for the rad50 strain (AID 155);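 also: 0% = growth of vehicle-only cultures of the same strain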; conditions: S. cerevisiae rad50 strain growth inhibition, hits give high values
In short: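 Yeast carrying a defined DNA repair defect were exposed to test compounds, and growth was compared with vehicle-treated controls to give percent inhibition.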

[2] = NCI Yeast Anticancer Drug Screen. Data for the mec2-1 strain (AID 157); conditions: S. cerevisiae mec2-1 strain, hits give high values
In short: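 Yeast mec2-1 mutant treated with compound. Readout: growth inhibition vs vehicle controls.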

[3] = NCI Yeast Anticancer Drug Screen. Data for the sgs1 mgt1 strain (AID 161);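 also: 0% = growth of cultures given vehicle only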; conditions: S. cerevisiae sgs1 mgt1 strain, hits give high values
In short: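 Inhibition of yeast growth, normalised to vehicle-treated controls, is reported for a strain bearing genetic alterations in DNA damage repair.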

[4] = NCI Yeast Anticancer Drug Screen. Data for the cln2 rad14 strain (AID 165);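 also: 0% = growth equal to vehicle treated cultures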; conditions: S. cerevisiae cln2 rad14 strain, hits give high values
In short: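 cln2 rad14 yeast strain; compound exposure; growth inhibition read vs vehicle controls.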

[5] = NCI Yeast Anticancer Drug Screen. Data for the bub3 strain (AID 167); conditions: S. cerevisiae bub3 mutant strain, hits give high values
In short: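 Compounds were applied to a genetically altered yeast strain carrying a cell-cycle control defect. Growth inhibition was scored against vehicle-treated controls.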

[6] = NCI Yeast Anticancer Drug Screen. Data for the mlh1 rad18 strain (AID 175); conditions: S. cerevisiae mlh1 rad18 strain growth inhibition, hits give high values
In short: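 Yeast w/ defined DNA-repair lesions; compound exposure; growth vs vehicle controls → % inhibition.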

[7] = at 5.0 µM (retest, dose inferred, filed as 0.5)
[8] = at 50.0 µM (retest, dose inferred, filed as 5.0)

Measured: growth inhibition

COc1cc(/C=C2/SC(=S)NC2=O)cc(OC)c1O
active: [3]; at 50.0 µM 71.4%
inactive: [1]; [7] -18% | [1]; [8] 29% | [1]; at 50.0 µM 46.4% | [2]; [7] 3% | [2]; [8] 49% | [2]; at 50.0 µM 30.9% | [3]; [7] 1% | [3]; [8] 42% | [4]; [7] -25% | [4]; [8] 20% | [4]; at 50.0 µM -1.6% | [5]; [7] -24% | [5]; [8] 22% | [5]; at 50.0 µM 42.6% | [6]; [7] -1% | [6]; [8] 19% | [6]; at 50.0 µM 41.2%

O=C(CCN(Cc1ccccc1)Cc1ccccc1)c1ccc2ccccc2c1
active: [1]; at 50.0 µM 76.2% | [3]; [8] 89% | [3]; at 50.0 µM 90.6% | [4]; at 50.0 µM 83.8% | [6]; at 50.0 µM 81.4%
inactive: [1]; [7] 30% | [1]; [8] 55% | [2]; [7] 28% | [2]; [8] 58% | [2]; at 50.0 µM 55.6% | [3]; [7] 59% | [4]; [7] 33% | [4]; [8] 61% | [5]; [7] 45% | [5]; [8] 69% | [5]; at 50.0 µM 60.1% | [6]; [7] 35% | [6]; [8] 68%

CSC(SC)(C(=O)O)c1cc(-c2c(Cl)cccc2Cl)no1
active: [3]; at 50.0 µM 95.5% | [5]; [8] 73% | [6]; at 50.0 µM 84.4%
inactive: [1]; [7] 3% | [1]; [8] 27% | [1]; at 50.0 µM 39% | [2]; [7] 2% | [2]; [8] 42% | [2]; at 50.0 µM 44% | [3]; [7] 7% | [3]; [8] 48% | [4]; [7] -1% | [4]; [8] -5% | [4]; at 50.0 µM 17.1% | [5]; [7] 13% | [5]; at 50.0 µM 51.6% | [6]; [7] 0% | [6]; [8] 36%

COC(=O)c1cc(C)c2sc3ccccc3c2c1C
active: [1]; at 50.0 µM 73.1% | [3]; at 50.0 µM 75.2%
inactive: [1]; [7] -13% | [1]; [8] 29% | [2]; [7] -8% | [2]; [8] 23% | [2]; at 50.0 µM 5.3% | [3]; [7] -7% | [3]; [8] 51% | [4]; [7] -8% | [4]; [8] 16% | [4]; at 50.0 µM -24.1% | [5]; [7] -21% | [5]; [8] 21% | [5]; at 50.0 µM 31.4% | [6]; [7] -3% | [6]; [8] 38% | [6]; at 50.0 µM 61.5%

CCCCCCC(O)C(CO)CCCCC (configuration not stated)
inactive: [1]; [7] 0% | [2]; [7] -2% | [3]; [7] 1% | [3]; [8] 62% | [3]; at 50.0 µM 45.5% | [4]; [7] 5% | [5]; [7] 0% | [6]; [7] -2%
active: [1]; [8] 97% | [1]; at 50.0 µM 98% | [2]; [8] 96% | [2]; at 50.0 µM 98% | [4]; [8] 97% | [4]; at 50.0 µM 98.8% | [5]; [8] 97% | [5]; at 50.0 µM 98.2% | [6]; [8] 92% | [6]; at 50.0 µM 98.5%

Cc1cc(N)c2c(c1O)C(=O)c1ccccc1C2=O
inactive: [1]; [7] -2% | [1]; [8] 47% | [1]; at 50.0 µM 7.5% | [2]; [7] -1% | [2]; [8] 26% | [2]; at 50.0 µM 7.35% | [3]; [7] -5% | [3]; [8] 39% | [3]; at 50.0 µM -0.6% | [4]; [7] 0% | [4]; [8] 21% | [4]; at 50.0 µM 25.1% | [5]; [7] -5% | [5]; [8] 42% | [5]; at 50.0 µM 20.8% | [6]; [7] -3% | [6]; [8] 47% | [6]; at 50.0 µM 18.2%

O=C(/C=C/c1ccccc1)C1(c2ccccc2)CC1
inactive: [1]; [7] -125% | [1]; [8] -56% | [2]; [7] -51% | [2]; [8] -42% | [2]; at 50.0 µM 60.9% | [3]; [7] -53% | [3]; [8] -2% | [3]; at 50.0 µM 68.9% | [4]; [7] -55% | [4]; [8] -34% | [4]; at 50.0 µM -21.4% | [5]; [7] -58% | [5]; [8] 39% | [5]; at 50.0 µM 44.5% | [6]; [7] -115% | [6]; [8] -93% | [6]; at 50.0 µM 66.5%
active: [1]; at 50.0 µM 79.8%

CCC/C(=N\NC(=S)N1CCCCCC1)c1ccccn1
inactive: [1]; [7] 69% | [4]; [7] 66%
active: [1]; [8] 97% | [1]; at 50.0 µM 90.3% | [2]; [7] 77% | [2]; [8] 97% | [2]; at 50.0 µM 93.5% | [3]; [7] 72% | [3]; [8] 97% | [3]; at 50.0 µM 90.9% | [4]; [8] 97% | [4]; at 50.0 µM 91.7% | [5]; [7] 90% | [5]; [8] 96% | [5]; at 50.0 µM 90.7% | [6]; [7] 82% | [6]; [8] 96% | [6]; at 50.0 µM 90.2%

CN(C(=S)c1ccccc1)c1ccccc1
active: [1]; at 50.0 µM 97.4% | [2]; at 50.0 µM 82% | [5]; at 50.0 µM 96.6% | [6]; at 50.0 µM 91.7%
inactive: [1]; [7] -166% | [1]; [8] -132% | [2]; [7] -45% | [2]; [8] -56% | [3]; [7] -63% | [3]; [8] -61% | [3]; at 50.0 µM 69.2% | [4]; [7] -61% | [4]; [8] -65% | [4]; at 50.0 µM 58.7% | [5]; [7] -81% | [5]; [8] -80% | [6]; [7] -150% | [6]; [8] -131%
